Mito fusion yeast: qHTS Assay for Small Molecule Inhibitors of Mitochondrial Division or Activators of Mitochondrial Fusion; S. cerevisiae fusion-defective mutant growth rescue, CellTiterGlo 48 h; Potency, µM (titrated, usually from 46.1 µM), without a hit: at the highest dose growth rescue (activation), actives largely listed as activators; actives 0.23% (n = 320,000); also: potency is read from the fitted curve at half-maximal effect; % of control where 0% means no effect; nearly all actives have a fitted effect of over 45% in size
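Temperature-sensitive fusion-defective S. cerevisiae (e.g. fzo1-1, mgm1-5) were grown with compound in YPEG medium (3% ethanol, 3% glycerol) for 48 hours at 37C. Growth rescue was measured as viability by CellTiterGlo luminescence after 10 minutes at ambient.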
miR-21 act: qHTS Assay for Modulators of miRNAs and/orActivators of miR-21 | HeLa miR-21 FLuc reporter, luciferase, 48 h | Potency, µM (series often up to 38.3 µM), for inactives: top-dose activity change, positive = activation, actives largely listed as activators | 340,000 tested, under 10 active | AID 2288, 2010;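 also: % of control where 0% means no effect; miR-21 action dims this reporter so a rising signal means less miR-21 action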
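Using DMEM plus 10% FBS, HeLa miR-21-FLuc cells are incubated with test compounds (final up to about 40uM) for 48 hours; firefly luciferase signal is then imaged following reagent-mediated lysis.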
Nrf2 ARE act: qHTS of Nrf2 Activators. AREc32 ARE-luciferase reporter (MCF7-derived line), luminescence, 24 h. Potency, µM (highest dose often 46.1 µM), inactives show at the top dose activation, usual class: activators. actives 0.31% (n = 410,000). AID 624171, 2012; also: potency is read from the fitted curve at half-maximal effect; % of control where 0% means no effect; nearly all actives have a fitted effect of over 65% in size
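Steps: seed AREc32_Fluc cells (1000/well, 5% FBS OPTI-MEM); incubate overnight at 37 deg C; add 23 nL compound; incubate 24 hr; add Steady-Glo; hold 30 min RT; read luminescence.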
A549 viability: Nrf2 qHTS screen for inhibitors: counterscreen for cytotoxicity; A549 ARE-Fluc cells, CellTiter-Fluor viability, 18-24 h; Potency, µM (highest dose often 46 µM), without a hit: top-dose activity change, negative = cytotoxicity, hits mostly inhibitors; actives 0.16% (n = 390,000); also: potency is read from the fitted curve at half-maximal effect; % is scaled to controls: 0 for no effect and ±100 for the full control effect
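Cytotoxicity counterscreen: CellTiter-Fluor fluorescence was measured in A549 ARE_Fluc cells after 18-24 h of compound exposure in a concentration series. The subsequent BugLite luminescent read reports ARE-luciferase activity.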
Nrf2 inh: Nrf2 qHTS screen for inhibitors; A549 ARE-Fluc reporter, luciferase luminescence, 18-24 h; Potency, µM (doses to about 46 µM), for inactives: at the highest dose activity change, negative = inhibition, usual class: inhibitors; actives 2.1% (n = 360,000); AID 504444, 2011; also: potency is read from the fitted curve at half-maximal effect; % is scaled to controls: 0 for no effect and ±100 for the full control effect; nearly all actives have a fitted effect of over 60% in size
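Nrf2 activity is the BugLite luminescence, read 15 min after reagent at room temperature, following CellTiter-Fluor cytotoxicity readout (30 min, 37C). Compound titrations were applied for 18-24 h to 5000 A549 ARE_Fluc cells/well in 5% FBS OPTI-MEM.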
Numbers without * were called inactive; u = inconclusive; x = not tested or not shown; ! = not confirmed by another sample; [ ] = another dose, or the depositor's remark. Sampled rows, rich in hits. Any-hit rate of the full collection: about 2.3%. Calls follow the shape of the dose curve; as a rule, active = well fitted curve in the direction sought with a large enough effect; inconclusive = small, poorly fitted or top-dose-only effect, or another doubt; inactive = no such curve, though single readings can be large; an effect the other way counts as inactive or inconclusive.

SMILES	Mito fusion yeast	miR-21 act	Nrf2 ARE act	A549 viability	Nrf2 inh
O=C(CSCc1cccc(Cl)c1)N/N=C/c1ccc(OCC(=O)N2CCCCC2)cc1	-2%	13%	3%	-2%	18µM*
COC(=O)c1c(C)[nH]c(C(=O)/C=C/c2ccc(C)cc2)c1C	2%	-8%	3%	8%	2.6µM*
COc1ccc(-c2[nH]c3ccccc3c2SCCNC(=O)c2ccc(S(=O)(=O)N(C)C)cc2)cc1	x	u	5%	0%	-12%[9.27 µM]
O=C(c1ccc(Br)c([N+](=O)[O-])c1)N1CCN(Cc2ccccc2)CC1	-13%	3%	22%	-4%	-9%
Cc1cccc(OCC(=O)Nc2ccncc2)c1C	-2%	4%	0%	-7%	7.3µM*
CCOc1ccccc1CNC(=O)C1CCN(c2nnc(C)c3c(C)n(-c4ccc(C)cc4)nc23)CC1	1%	-1%	7%	u	23µM*!
COc1ccc(CCNC(=O)c2cc3c(=O)n4cccc(C)c4nc3n2C)cc1	x	-4%	-1%	2%	-2%
COC(=O)Nc1ccc(S(=O)(=O)NC2CCS(=O)(=O)C2)cc1 (stereo not drawn)	0%	0%	0%	1%	-5%
Cn1cc(Br)c(C(=O)Nc2sc3c(c2C#N)CCC3)n1	15%	-40%	5%	3%	-5%
CC(C)(C)C(=O)NC(=S)NNC(=O)C(c1ccccc1)c1ccccc1	-29%	30%	-1%	-26%	21µM*
O=C(COc1ccc(F)cc1)NCCc1nc2ccccc2[nH]1	x	-4%	0%	3%	u
Cc1ccc(CNC(=O)c2ccc3c(c2)nc(C)n3-c2cccc(F)c2)cc1	x	-4%	0%	0%	x
O=C(Nc1ccccc1)Nc1ncc([N+](=O)[O-])s1	u	28%	0%	23µM*	u
CC(C)(Oc1ccc(Cl)cc1)C(=O)N1CCN(c2ccccn2)CC1	14µM*	12%	1%	-5%	-23%
Cn1cnc(S(=O)(=O)N2CCC(C(=O)Nc3ccc(OC(F)(F)F)cc3)CC2)c1	x	15%	-1%	-17%	x
O=C(NCCC1=CCCCC1)c1ccc(F)c(S(=O)(=O)N2CCOCC2)c1	1%	-9%	0%	-4%	3%
O=C(NCCc1ccccc1)c1ccc(Cl)c(S(=O)(=O)N2CCCC2)c1	-5%	16%	0%	-6%	u
COc1cccc(NS(=O)(=O)c2ccc3[nH]cc(C(=O)NCCC(C)C)c(=O)c3c2)c1	-1%	20%	3%	-15%	16µM*
COc1ccc2nc(-c3ccc(N(C)C)cc3)sc2c1	x	x	x	u	0.33µM*
NC(=O)CSc1nnc(Cn2cnc3ccccc32)o1	1%	3%	0%	8%	-14%
Cc1ccc(-n2nc3c(=O)n(C(C)C(=O)NCc4ccccc4Cl)nc(C)c3c2C)cc1 (stereo not drawn)	-65%	24%	0%	-16%	15µM*
CC12CCC(O)CC1=CCC1C2CCC2(C)C1CCC21CCC(=O)O1 (stereo not drawn)	20µM*	-7%	4%	0%	u
COC(=O)c1cccc(NC(=O)C2CCN(S(=O)(=O)Cc3ccccc3)CC2)c1C	x	-1%	0%	12%	9%
Cn1c(=O)n(C)c2cc([N+](=O)[O-])c(N3CCN(S(=O)(=O)c4ccc5ccccc5c4)CC3)cc21	1%	-1%	0%	-6%	5.8µM*
O=C(c1cccs1)N(C(=O)c1cccs1)c1ccc(Br)cn1	5%	-20%	u	u	u
SMILES	Mito fusion yeast	miR-21 act	Nrf2 ARE act	A549 viability	Nrf2 inh
COC(=O)c1cc(=O)n(CCc2ccc(OC)c(OC)c2)c(=Nc2ccc(F)c(Cl)c2)s1	2%	-8%	0%	u	23µM*
Cc1cccc(NC(=O)C2CCN(S(=O)(=O)c3ccc4ccccc4c3)CC2)n1	2%	x	3%	-14%	16µM*
COc1ccc2c(c1)CCc1c(C(=O)Nc3c(C)nn(Cc4ccccc4Cl)c3C)noc1-2	x	-6%	1%	-5%	-80%
COc1ccc(C)cc1NC(=O)C(C)N(c1ccc(C)cc1)S(C)(=O)=O (stereo not drawn)	3%	-12%	1%	12%	x
CC(C)(C)OC(=O)N[C@@H](Cc1ccccc1)c1nnc(SCC(=O)c2ccc(Cl)cc2)o1	6%	4%	0%	-18%	26µM*
CCC(NC(=O)Nc1nnc(C(F)(F)F)s1)(C(F)(F)F)C(F)(F)F	-20%	30%	0%	7.3µM*	3.7µM*
COC(=O)c1c(-c2ccc(S(C)(=O)=O)cc2)sc2cc(OC)ccc12	x	x	3%	1%	u
Cc1cc(C)cc(NC(=O)CSc2oc(-c3cccs3)nc2S(=O)(=O)c2ccccc2)c1	x	-13%	5%	-1%	4%[9.27 µM]
CS(=O)(=O)c1nc(-c2ccccc2)cc(C(F)(F)F)n1	-16%	u	u	u	23µM*
CC1CCN(Cc2c(O)ccc3c(=O)c(Oc4ccccc4Cl)c(C(F)(F)F)oc23)CC1	x	-2%	0%	-3%	0%
Cc1ccc(S(=O)(=O)n2nccc2-c2c(-c3ccccc3)noc2C)cc1	2%	25%	0%	-2%	18µM*
O=C(c1ccccc1O)N(Cc1ccco1)Cc1cccs1	x	x	x	4%	u
CCCCn1cnc2c(=O)[nH]c(N)nc21	x	x	x	1%	-11%
CC(C)Cn1c(/C=C/c2ccco2)nc2ccccc21	11%	-26%	13µM*	2%	12%
O=C1/C(=C\c2ccc(O)c(O)c2)Oc2c1ccc(O[C@@H]1O[C@H](CO)[C@@H](O)[C@H](O)[C@H]1O)c2O	x	x	x	u	-6%
Cc1csc2c(=O)sc(NC(=O)c3ccc(F)cc3)nc12	0%	-4%	u	1%	5%
COc1ccc(NC(=O)Nc2nnc(-c3ccco3)s2)cc1	3%	-62%	13µM*	-5%	u
Cc1ccc(S(=O)(=O)N2CCN(c3ccc(C(F)(F)F)cc3[N+](=O)[O-])CC2)cc1	3%	14%	1%	-20%	16µM*
C(=N/n1c2ccccc2c2ccccc21)/c1ccco1	2%	-1%	3.2µM*	12%	x
CCOc1ccc(C(=O)N/N=C(\c2ccccc2)c2ccccn2)cc1	-5%	-8%	8%	u	21µM*
Cc1ccc(C(=O)/C=C/C(=O)O)cc1	-10%	-8%	22µM*	12%	4%
COc1cc(NC(=O)c2cccc(Br)c2)nc(OC)n1	16%	-41%	14µM*	1%	6%

Compound activity from PubChem BioAssay.
